Laboratory results published in PubChem BioAssay (NCI).
The panel holds about 83,000 compounds, 20% with a hit somewhere; the sample as a whole holds those more often.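 Negative percent growth values reflect cell death: -40 means 40% of the cells present at the start died, and -100 means all died.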 Unmarked numbers belong to inactive results. Activity calls are given as the source filed them. How the source made its calls: active means growth percent below 10; inactive means the rest.

Columns and labels:
Test in all cases: NCI-60 one-dose screen, 48 h (100 = growth as untreated, 0 = no growth, -100 = all killed)
Conditions in all cases: 10 µM unless noted
SK-MEL-2 melanoma = test system: SK-MEL-2 melanoma
EKVX NSCLC = test system: EKVX NSCLC
SN12C renal = test system: SN12C renal
UO-31 renal = test system: UO-31 renal
TK-10 renal = test system: TK-10 renal
ACHN renal = test system: ACHN renal
CAKI-1 renal = test system: CAKI-1 renal
A498 renal = test system: A498 renal
CCRF-CEM leukemia = test system: CCRF-CEM leukemia
MOLT-4 leukemia = test system: MOLT-4 leukemia
SR leukemia = test system: SR leukemia
RPMI-8226 leukemia = test system: RPMI-8226 leukemia
OVCAR-8 ovarian = test system: OVCAR-8 ovarian
OVCAR-5 ovarian = test system: OVCAR-5 ovarian
OVCAR-4 ovarian = test system: OVCAR-4 ovarian
SK-OV-3 ovarian = test system: SK-OV-3 ovarian
IGROV1 ovarian = test system: IGROV1 ovarian
OVCAR-3 ovarian = test system: OVCAR-3 ovarian
HS 578T breast = test system: HS 578T breast
NCI/ADR-RES ovarian = test system: NCI/ADR-RES ovarian

| Compound | growth (SK-MEL-2 melanoma) | growth (EKVX NSCLC) | growth (SN12C renal) | growth (UO-31 renal) | growth (TK-10 renal) | growth (ACHN renal) | growth (CAKI-1 renal) | growth (A498 renal) | growth (CCRF-CEM leukemia) | growth (MOLT-4 leukemia) | growth (SR leukemia) | growth (RPMI-8226 leukemia) | growth (OVCAR-8 ovarian) | growth (OVCAR-5 ovarian) | growth (OVCAR-4 ovarian) | growth (SK-OV-3 ovarian) | growth (IGROV1 ovarian) | growth (OVCAR-3 ovarian) | growth (HS 578T breast) | growth (NCI/ADR-RES ovarian) |
| --- | --- | --- | --- | --- | --- | --- | --- | --- | --- | --- | --- | --- | --- | --- | --- | --- | --- | --- | --- | --- |
| CC1(c2cc3cc(Cl)ccc3oc2=O)NC(=O)c2c(/C=C/C(=O)OC3CC4CCC3(C)C4(C)C)cccc2N1 (stereo not given) | 53.7% | 49.4% | 58.5% | 42.8% | 79.3% | 61.7% | 59.6% | 118% | 59.4% | 21.2% | 42.2% | 22% | 70.4% | 80.6% | 54.4% | 66.1% | 76.1% | 69% | 72.8% | 64% |
| C=C1CCC2C3(C)COC(c4cccs4)OC3CCC2(C)C1CC(Sc1ccccc1)C1=CCOC1=O (stereo not given) | 98.2% | 116% | 46.4% | 58.5% | 118% | 91.1% | 101% | 133% | 1.2% (active) | 52.9% | 46.1% | 16.1% | 66% | 102% | 83.6% | 131% | 95.5% | 86.1% | 112% | 2.64% (active) |
| Cc1ccc([C@H]2C(C(=O)c3ccc(Cl)cc3)C3(N[C@@H]2c2ccccc2)C(=O)Nc2ccc(Cl)cc23)cc1 (stereo not given in full) | 49.9% | 59.8% | -1.19% (active) | 31.2% | 65.7% | 38.7% | 39.1% | 94% | 66.3% | 3.24% (active) | -3.12% (active) | 32.4% | 59.3% | 67.5% | 57.4% | 67.4% | 50.9% | 45.8% | 74.4% | 54.6% |
| Cn1cc(-c2cc3nc(-c4c[nH]c5ccc(Br)cc45)cc(N)n3n2)c2ccccc21 | -86.5% (active) | -79.4% (active) | -73% (active) | -97.7% (active) | -90.3% (active) | -98.4% (active) | -87.8% (active) | -25% (active) | -19.6% (active) | -33.8% (active) | 2.66% (active) | -10.1% (active) | -85.1% (active) | -86.1% (active) | -57% (active) | -66.5% (active) | -57.2% (active) | -40% (active) | -22.5% (active) | -32.8% (active) |
| COc1ccc2[nH]cc(-c3nc(N)nnc3-c3cn(C)c4ncccc34)c2c1 | 49.4% | 63.7% | 59.6% | 43.9% | 93.1% | 67.3% | 38.8% | 104% | 67.7% | 41.3% | 33.5% | 58.2% | 64.4% | 77.9% | 78% | 86.3% | 32.9% | 16.2% | 37.2% | 99% |
| CC(=O)Nc1ccc(-n2cnc3ccc(-c4ccc(O)cc4)cc32)cc1 | 50.7% | 54.8% | 29.3% | 46.2% | 89.9% | 24.7% | 29.9% | 92.8% | 30.2% | 11.3% | 15.8% | 38.9% | 42.1% | 72.2% | 67.3% | 66.8% | 27.2% | 54.3% | 8.57% (active) | 84.4% |
| CN(C)c1nc(NCCNS(=O)(=O)c2ccc(C3=Nc4c(N)nc(N)nc4NC(c4ccc(C(F)(F)F)cc4)C3)cc2)nc(Nc2ccc(F)cc2)n1 (stereo not given) | -82% (active) | 26.2% | 30.8% | 84.7% | 59.4% | 58.5% | 63.1% | 41.6% | 8.86% (active) | 9.04% (active) | -23.2% (active) | -13.1% (active) | 32.8% | 29.5% | 31.3% | 49.8% | 35.8% | 23% | 27.1% | 92.9% |
| C=C1CCC2C3(C)COC(c4ccccc4F)OC3CCC2(C)C1CC(O)C1=CCOC1=O (stereo not given) | 17.2% | 85.3% | 39.1% | 11.7% | 107% | -23% (active) | 66% | 141% | 16.7% | 48.9% | 30.9% | 10.7% | -11.4% (active) | 74.9% | 50.3% | 110% | 51.4% | 31.1% | 78.3% | 5.4% (active) |
| Cc1ccc2c(c1)nc(-c1ccccc1)n2CC(=O)N=Nc1c(O)[nH]c2ccc(Br)cc12 | -40.5% (active) | -77.2% (active) | -72.3% (active) | -90% (active) | -10% (active) | -99.9% (active) | -65.4% (active) | -37.2% (active) | 23.8% | -42.1% (active) | 0.421% (active) | -1.7% (active) | -67.2% (active) | -20.2% (active) | -49.3% (active) | -32% (active) | -78% (active) | -75.2% (active) | -5.01% (active) | -69.6% (active) |
| CCCCNC(=S)Nc1ccc(OCc2nc3ccccc3[nH]2)cc1 | 69.1% | 62.3% | 64.5% | 41.1% | 98.8% | 45.5% | 40% | 96.5% | 34.2% | 35.2% | 53.7% | 58.8% | 59.3% | 86% | 57.2% | 113% | 78.6% | 60.3% | 92.3% | 65.9% |
| C#CCOc1cc(N(CC)CC)ccc1C(C(=O)NC(C)(C)C)N(C(=O)C1CCc2cc(F)ccc2O1)c1ccccc1Br (stereo not given) | 3.66% (active) | 60.4% | 56.3% | 43.4% | 86.3% | 42.1% | 44.7% | 80.9% | 57.5% | 14.4% | 47.6% | 37.9% | 63.2% | 69% | 60.4% | 72.1% | 90.9% | 81.6% | 84.7% | 63.3% |
| CN(C)CCn1c2ccccc2c2nc3cc4ccccc4cc3nc21 | 60.1% | 36.8% | 32.3% | 12.3% | 53% | 7.52% (active) | 4.76% (active) | 80.8% | 18.3% | 7.22% (active) | 5.18% (active) | 14.4% | -46.8% (active) | 8% (active) | 48% | 45.5% | -9.73% (active) | 46.6% | 42.7% | -19.4% (active) |
| O=C(N=Nc1c(O)[nH]c2ccc(Cl)cc12)c1ccc2nc(-c3ccccc3)[nH]c2c1 | 43.4% | 92.4% | 42% | 78.8% | 143% | 68.4% | 89.3% | 137% | 41.7% | 27.3% | 15.3% | 70.1% | 20.8% | 106% | 38.2% | 91% | 75.4% | 109% | 52.3% | 90% |
| C#CCOc1cc(N(CC)CC)ccc1C(C(=O)NC(C)(C)C)N(C(=O)C1CCc2cc(F)ccc2O1)c1ccc(F)c(Cl)c1 (stereo not given) | -6.45% (active) | 54.4% | 55.8% | 47.2% | 85.2% | 61.6% | 41.1% | 73% | 52.8% | 21.2% | 35% | 38.3% | 69% | 82.7% | 57.8% | 73.1% | 70.5% | 57.7% | 75.2% | 72.9% |
| Cn1cc(NC(=O)c2cc(NC(=O)c3ccc(C#Cc4ccccc4)cc3)cn2C)cc1C(=O)NCCCN1CCOCC1 | 86.2% | 80.9% | 40% | 67.8% | 126% | 63.8% | 56.9% | 114% | 0.88% (active) | -19.3% (active) | -34.3% (active) | -42.6% (active) | 38.9% | 83.2% | 63% | 83.2% | 66.8% | 46% | 95.9% | 90% |
